Bioassay records: PubChem BioAssay, National Center for Advancing Translational Sciences (NCATS)
Only some compounds are listed: those with a hit (about 0.72% of all), similar ones and a draw of the others.
RGS4 inhibitor: human RGS4 inhibition; P49798; Transcreener GDP fluorescence polarization, RGS4-accelerated GTP hydrolysis; Potency, µM (doses to about 114 µM), actives largely listed as inhibitors; 390,000 compounds, 0.039% hits; AID 504845; further: nearly all actives have a fitted effect of over 75% in size
Target sequence (P49798 whole entry, looked up): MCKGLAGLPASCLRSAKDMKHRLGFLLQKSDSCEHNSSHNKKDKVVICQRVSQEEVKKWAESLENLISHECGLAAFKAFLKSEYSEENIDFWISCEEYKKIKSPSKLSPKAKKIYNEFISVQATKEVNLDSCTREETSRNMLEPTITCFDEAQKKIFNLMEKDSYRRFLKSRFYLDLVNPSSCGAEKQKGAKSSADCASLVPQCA
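MLSMR compounds (23 nl, pin-transferred) preincubated 10 min at room temperature with a 500nM (2x) first reagent, then RGS4 at 900nM (2x) plus Transcreener GDP mix added; fluorescence polarization (620/688 nm) read before and after 90 min at 30 °C.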
Eya2 phos inh: blocks the phosphatase activity of human Eya2 | recombinant Eya2, OMFP fluorescence dephosphorylation (OMFP is methylfluorescein phosphate) | Potency, µM (titrated, usually from 76.9 µM), most hits filed as inhibitors | 330,000 compounds, 0.006% hits
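Eya2 protein (added as 0.2 uM solution) was preincubated with compound for 10 min at ambient temperature in 50 mM HEPES pH 7.5, 50 mM NaCl, 5 uM MgCl2, 0.05% BSA, 1 mM DTT. OMFP (added at 50 uM) then reacted 10 min; fluorescence read at 485/525 nm.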
PI4K2A inh: inhibitors of human PI4K2A; AID 1346378; 420,000 compounds, 0.13% hits; activity change, negative = inhibition, % at 76.9 µM; purified PI4K2A, ADP-Glo luminescence, 1 h; stronger effect = lower value; in the data active means activity change below about -50%; inconclusive means mostly about -30% to -49%
Target sequence (Q9BTU6 whole entry, looked up): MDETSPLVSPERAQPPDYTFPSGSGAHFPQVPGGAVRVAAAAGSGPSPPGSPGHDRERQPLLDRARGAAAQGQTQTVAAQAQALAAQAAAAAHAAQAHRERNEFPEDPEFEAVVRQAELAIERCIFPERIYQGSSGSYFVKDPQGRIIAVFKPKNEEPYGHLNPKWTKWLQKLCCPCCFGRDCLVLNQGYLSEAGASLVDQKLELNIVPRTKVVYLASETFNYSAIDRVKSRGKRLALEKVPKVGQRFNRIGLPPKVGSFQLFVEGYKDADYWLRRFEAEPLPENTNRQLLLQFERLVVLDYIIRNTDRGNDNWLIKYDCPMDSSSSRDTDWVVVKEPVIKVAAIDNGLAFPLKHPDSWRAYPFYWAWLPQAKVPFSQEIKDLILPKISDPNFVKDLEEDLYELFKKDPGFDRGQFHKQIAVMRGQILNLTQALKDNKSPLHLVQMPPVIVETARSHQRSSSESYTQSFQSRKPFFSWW
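ADP-Glo luminescence measured ADP generated by PI4K2A enzyme (4 ug/mL before mixing) with 1.2 mM PI substrate (pre-mix) and 300 microM ATP (pre-mix). Tris pH7.5 buffer with MgCl2, Triton X-100; 1 h reaction at ambient temperature.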
Six1-Eya2 blk: blocks human Six1 binding to Eya2; AlphaScreen GST-Six1/His-Eya2 binding, biochemical; stronger effect = lower value; activity change, % (test concentration not listed); 360,000 compounds, 0.56% hits; in the data active means activity change below about -65%; inconclusive means mostly about -30% to -63%
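Homogeneous AlphaScreen proximity assay pairing GST-Six1 with His-tagged Eya2 (added as 5X mix: 250 nM and 500 nM) in 50 mM Tris pH 8.0, 300 mM NaCl, 1 mM TCEP. Glutathione donor and nickel acceptor beads; 1 h, 37 °C, dark.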
CtBP-E1A blk: inhibitors of CtBP/E1A interaction | AlphaScreen GST-E1A/His-CtBP binding, 1536-well; stronger effect = lower value | activity change, % (no concentration beside the values) | 340,000 compounds, 0.49% hits | AID 651724; in the data active means activity change below about -65%; inconclusive means mostly about -30% to -63%
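Protein mix (5X: 125 nM each GST-E1A, His-CtBP) was incubated with pinned compound 2 h at 37 deg C in dark, in 50 mM Tris pH 8.0 buffer with 300 mM NaCl. Glutathione donor and nickel acceptor beads followed; AlphaScreen signal read after 1 h.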
USP2a block: USP2a (human) protease inhibition | O75604 | USP2 core, Ub-CHOP2 coupled fluorogenic reporter, 485/531 | Potency, µM (series often up to 38.3 µM), actives largely listed as inhibitors | 330,000 compounds, 0.01% hits | AID 463254
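Cell-free coupled assay: 10nM USP2 core preincubated 30min RT with compound in Tris-HCl pH 8.0/CaCl2/CHAPS buffer, then 25nM Ub-CHOP2 and 25nM reporter substrate; fluorescence (Ex 485/Em 531) read after 60min RT, normalized to NEM inhibition, concentration-response curves fitted.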
A number is an active result; . = inactive; ? = inconclusive; / = no result shown; ! = not active in a repeat; [ ] = remark or other dose. Unless noted, the call rests on the fitted dose curve; in most records, active means well fitted curve in the direction sought with a large enough effect; inconclusive means small, poorly fitted or top-dose-only effect, or another doubt; inactive means no such curve, though single readings can be large; an effect the other way counts as inactive or inconclusive.

SMILES	RGS4 inhibitor	Eya2 phos inh	PI4K2A inh	Six1-Eya2 blk	CtBP-E1A blk	USP2a block
O=C(Nc1nccs1)c1ccc(CSc2nnnn2-c2ccccc2)cc1	.	.	.	-68	-79	.
O=C(Cn1cnc([N+](=O)[O-])n1)N/N=C/c1ccc(O)cc1O	.	.	.	-92	-96	.
Cc1ccc(NC2=C/C(=N\S(=O)(=O)c3cccs3)c3ccccc3C2=O)c(C)c1	.	.	?	-84	-85	.
O=[N+]([O-])c1ccc(N=Nc2ccc(O)c3ccccc23)cc1	.	/	.	?	-70	/
CN(C)c1ccc(CN(CC2CCCO2)C(=O)COc2ccccc2Cl)cc1 (stereo unspecified)	.	/	.	/	/	/
CCN(CC)CCCNC(=O)C1(N[C@@H](Cc2c[nH]c3ccccc23)C(=O)NCC(OC)OC)CCCCC1	/	/	.	/	/	/
CC(=O)NNC(=O)c1sc(=S)n2c1[nH]c(=O)c1sccc12	?	.	.	-65	?	.
N=c1c[n+](N2CCOCC2)[n-]o1	18.9µM!	.	.	.	.	.
CCc1ccc(S(=O)(=O)c2nnn3c2nc(N(CC)Cc2ccccc2)c2cc(Cl)ccc23)cc1	.	/	.	/	/	/
Cc1ccc(Nc2cc(C)nc3nncn23)c(C)c1	.	/	.	/	/	/
O=C(N/N=C/c1ccccn1)c1ccc(Br)o1	.	.	.	-66	-75	.
Cc1[nH]nc2nc(SCC(=O)NCC3CCCO3)n(-c3ccc(Br)cc3)c(=N)c12 (stereo unspecified)	.	.	.	-65	?	.
CC(=NNc1nc2ccccc2o1)c1cc2ccccc2cn1	.	/	.	-92.7	-65.5	/
O=C(CSc1cccc2cccnc12)OCC(=O)c1ccccc1	.	.	.	-88	-93	.
CC1(C)CC(=O)C(N=Nc2cc(Cl)c(Cl)c(Cl)c2)=C(O)C1	.	.	.	.	.	.
Cc1cccc(CS(=O)(=O)Cc2ccc(C(=O)NCc3ccc(F)cc3)o2)c1	.	/	.	/	/	/
CC(c1ccccc1)c1nnc(NC(=O)Nc2ccccc2F)s1 (stereo unspecified)	.	.	-50	.	.	.
O=C(CSc1nnc(-c2cccnc2)o1)Nc1ccc(F)cc1	/	/	.	.	.	/
CCC(=O)N[C@@H]1C[C@@H]2O[C@@H](CO)CC[C@@H]2O[C@@H]1CCc1ccc(-c2cccc(OC)c2)cc1	/	/	.	/	/	/
CCCCOc1ccc(NC(=O)c2cc(F)c(F)cc2Cl)cc1	.	.	.	.	.	.
N/C(=N\C(=O)OCc1ccccc1)N(Cc1ccccc1)C(C#CC1=CCCCC1)Cc1ccccc1 (stereo unspecified)	/	/	.	/	/	/
Oc1c(Cl)cc(CN2CCOCC2)c2cccnc12	.	.	?	-89.5	/	.
COc1ccc(C=C2CCc3ccccc3C2=O)cc1	/	/	-83	.	.	/
O=C1C(=Cc2ccc(Cl)cc2)CCc2ccccc21	/	/	?	.	.	/
O=C(Oc1ccc(C(=S)N2CCC(O)CC2)cc1)c1ccc(Cl)cc1	.	.	.	-90	-84	.
SMILES	RGS4 inhibitor	Eya2 phos inh	PI4K2A inh	Six1-Eya2 blk	CtBP-E1A blk	USP2a block
Cc1cccn2c(/C=N/OCc3cccc(F)c3)c(-c3ccc(Cl)cc3)nc12	.	.	.	.	.	.
COc1ccc(Br)cc1C(=O)CCC(=O)OCC(=O)Nc1cc(C(N)=O)cc(C(N)=O)c1	.	.	.	?	-70	.
COc1ccc(NC(=O)Nc2ccc3c(c2)C(=O)N([C@H](C)CO)C[C@H](C)[C@@H](CN(C)C(=O)Nc2ccccc2)O3)cc1	.	.	.	?	-67	.
Cc1[nH]cnc1-c1ccc(Cl)cc1	/	/	.	/	/	/
COc1cc(Cl)c(S(=O)(=O)N2CCN(c3c(C)cccc3C)CC2)cc1Cl	.	/	.	/	/	/
CN(C)c1ccc(NC(=O)CC(NCc2ccccn2)C(=O)O)cc1 (stereo unspecified)	.	.	?	-92	.	.
O=C(CSc1cccc2cccnc12)N1CCCC1	.[11.4 µM]	.	.	-93	-91	.
CCC(=O)Oc1ccc(-c2nc(-c3cccnc3)no2)cc1	.	.	-55	.	.	.
Cc1cc2nc(-c3ccc[nH]c3=O)[nH]c2cc1C	.	.	-66.2	.	/	.
CCOc1ccccc1C(=O)NC1CC2CCCC(C1)N2C1CC1 (stereo unspecified)	.	.	.	.	.	10µM
COc1ccc(O)c(/C=N/NC(=O)CCC(=O)Nc2ccc(C)cc2)c1	.	.	.	.	/	.
O=C(/C=C/c1ccccc1)Oc1ccccc1C(=S)N1CCOCC1	.	.	.	.	.	.
CCOc1ccc(NC(=O)CN(C)C(=O)C2CC(=O)N(c3cccc(SC)c3)C2)cc1OCC (stereo unspecified)	.	/	.	-65	-72	/
O=C(N/N=C/c1ccc(O)c(O)c1O)/C(=C/c1ccc([N+](=O)[O-])cc1)NC(=O)c1ccccc1	?	.	.	-90	-94	.
O=C1c2[nH]nc(-c3ccccc3O)c2C(c2ccc(F)cc2)N1CCO (stereo unspecified)	.	/	.	/	/	/
CCOCCCNC(=O)c1ccc2c(=O)n(CCc3ccccc3)c(=O)[nH]c2c1	.	/	.	/	/	/
CCCC(=O)N(c1ccc2oc(=O)sc2c1)S(=O)(=O)c1ccccc1	?	.	-50	.	?	.
CCn1nc(C(=O)Nc2nc(-c3ccccn3)cs2)c2ccccc2c1=O	.	.	.	?	/	.
CN(C)c1ccc(N=Nc2nccs2)cc1	/	/	?	-83	?	/
O=C(CSc1nnc(COc2ccc(Cl)cc2)o1)Nc1nccs1	/	/	.	-87	?	/
COc1ccc(/C(=N/Nc2ncnc3ccccc23)C(=O)O)cc1	.	.	.	-77	-69	.
Cc1ccc(SCC(=O)Nc2ccc(C(=O)Nc3ccc(O)cc3)cc2)cc1	.	.	.	.	.	11.2µM
CCCC(=O)Nc1cc(C(=O)NCc2ccccc2)ccc1S(=O)(=O)c1ccc(Cl)cc1	.	/	.	/	/	/
NC(=O)NCCC[C@H](N)C(=O)O	.	/	/	/	/	/
CCC(NC(=O)Nc1cc(OC)ccc1OC)c1c(-n2cccc2)sc2c1CCN(CC)C2 (stereo unspecified)	.	/	.	/	/	/
CCN(CC)c1ccc(/C=N/NC(=O)c2ccco2)cc1	.	.	.	.	.	.
C=CCn1c(=O)n([C@@H]2O[C@H](CO)[C@@H](O)[C@H]2O)c2nc(N)[nH]c(=O)c21	/	/	.	/	/	/
Cc1cccc(OCc2nnc(SCC(=O)Nc3nccs3)o2)c1	.	.	.	-94	-93	.
CN=c1scc(-c2cccs2)n1/N=C/c1ccccc1O	.	.	.	.	.	.
